# Calls of active or inactive are those of the source. Unless noted, the rule behind the calls is not given here.
# Experiments:
# [1] = resazurin metabolic signal in HepG2 cells – cell-based, resazurin fluorescence, 24 h, PK04 Diversity Set, profiling panel (AID 1172); settings: HepG2 viability, higher = more signal
# [2] = budding yeast growth changes without added modifier – OD600, strain BY4716, 24 h, basal condition, primary screen (AID 1173); settings: S. cerevisiae BY4716 growth, OD600, 24 h; higher = more signal, called active from +8 up or from −8 down
# [3] = viability profiling in MM1S myeloma cells – cell-based, resazurin fluorescence, basal, 24 h, PK04 Diversity Set, profiling panel (AID 1174); settings: higher = more signal, called active from +8 up or from −8 down;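 note: MM1S multiple myeloma cell line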
# [4] = target: Dihydroorotate dehydrogenase (quinone), mitochondrial (Plasmodium falciparum (isolate 3D7)) (UniProt Q08210); experiment: inhibition of P. falciparum DHODH – biochemical, C-terminal His tag, absorbance 600 nm, primary screen (AID 1175); settings: PfDHODH enzyme, DCIP absorbance 600 nm; higher = more signal, called active from +8 up or from −8 down;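 note: recombinant parasite enzyme with a five histidine tag at its C terminus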
# [5] = inhibition of PAO1 biofilm formation – strain PAO1, LB-PBS medium, absorbance 600 nm, primary screen (AID 1176); settings: P. aeruginosa PAO1 growth/biofilm, A600, 12 h; higher = more signal
# [6] = growth modulation of vineyard yeast isolate – strain RM11-1a, OD600, basal, 24 h, primary screen (AID 1177);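 note: cultures grown under basal conditions with no added stressor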; settings: S. cerevisiae RM11-1a growth, OD600, 24 h; higher = more signal, called active from +8 up or from −8 down
# [7] = growth of efflux-deficient E. coli DRC39 – strain DRC39, OD650, 24 h, E. coli filamentation inducers, primary screen (AID 1178);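 note: growth measured as culture turbidity by optical density at 650 nm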; settings: E. coli DRC39 acrAB, higher = more signal, called active from +8 up or from −8 down
# [8] = growth of efflux-deficient E. coli DRC39 – strain DRC39, OD650, 48 h, E. coli filamentation inducers, primary screen (AID 1179);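 note: screen aims at cell division blockers that make cells filament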; settings: E. coli DRC39 delta-acrAB growth, higher = more signal, called active from +8 up or from −8 down
# [9] = viability profiling in RPMI8226 myeloma cells – cell-based, resazurin fluorescence, basal, 24 h, PK04 Diversity Set, profiling panel (AID 1180); settings: higher = more signal;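 note: RPMI8826 multiple myeloma cell line at 5000 cells per well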
# [10] = target: E3 ubiquitin-protein ligase XIAP (Homo sapiens) (UniProt P98170); experiment: small molecules binding XIAP protein – biophysical, small-molecule microarray, fluorescence 635 nm, primary screen (AID 1181); settings: higher = more signal;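 note: score merges 667 nm emission and signal to noise over triplicate slides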
# [11] = test system: XIP peptide (Xip251-270) binding; experiment: XIP fragment 251-270 binding compounds – biochemical, small-molecule microarray, fluorescence 635/667 nm, 0.1 µg/mL protein, primary screen (AID 1182); settings: fluorescent protein binding, 635 nm, higher = more signal, called active from +8 up or from −8 down
# [12] = test system: XIP peptide (Xip251-270); experiment: compounds binding XIP fragment 251-270 – biochemical, small-molecule microarray, fluorescence 635/667 nm, 0.5 µg/mL protein, primary screen (AID 1183); settings: fluorescence 635 nm, higher = more signal
# [13] = blood-stage malaria parasite viability loss – strain 3D7, DAPI fluorescence, 100 nL, primary screen (AID 1184);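 note: parasites grown inside human red blood cells in medium with human serum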; settings: P. falciparum 3D7 growth, 3 d, higher = more signal
# [14] = target: Homeobox protein Hox-A13 (Mus musculus) (UniProt Q62424); experiment: disruptors of Hoxa13 oligonucleotide interaction – biochemical, fluorescence polarization, labeled oligonucleotide, primary screen (AID 1185); settings: Hoxa13:DNA binding, 15 min, higher = more signal, called active from +8 up or from −8 down
# [15] = blockers of DNA damage checkpoint Chk1 activation – imaging, HeLa, hydroxyurea, phospho-Chk1 antibody, percent positive cells, primary screen (AID 1186); settings: hydroxyurea-induced phospho-Chk1 immunofluorescence imaging, higher = more signal
# [16] = blockers of DNA damage checkpoint Chk1 activation – imaging, HeLa, hydroxyurea, phospho-Chk1 nuclear intensity, primary screen (AID 1187); settings: hydroxyurea-induced phospho-Chk1 immunofluorescence imaging, higher = more signal
# Homeobox protein Hox-A13 (Mus musculus), sequence (Q62424 whole entry, looked up): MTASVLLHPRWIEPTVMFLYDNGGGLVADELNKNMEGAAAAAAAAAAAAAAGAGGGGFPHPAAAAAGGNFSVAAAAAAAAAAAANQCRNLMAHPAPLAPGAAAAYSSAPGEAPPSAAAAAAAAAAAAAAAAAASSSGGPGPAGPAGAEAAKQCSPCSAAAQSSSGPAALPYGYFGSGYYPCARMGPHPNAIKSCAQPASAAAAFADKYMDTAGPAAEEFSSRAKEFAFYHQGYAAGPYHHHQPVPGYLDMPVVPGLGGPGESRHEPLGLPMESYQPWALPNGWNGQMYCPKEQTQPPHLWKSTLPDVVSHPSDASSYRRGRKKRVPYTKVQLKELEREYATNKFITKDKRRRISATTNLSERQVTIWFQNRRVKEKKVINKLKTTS
# Dihydroorotate dehydrogenase (quinone), mitochondrial (Plasmodium falciparum (isolate 3D7)), sequence (Q08210 whole entry, looked up): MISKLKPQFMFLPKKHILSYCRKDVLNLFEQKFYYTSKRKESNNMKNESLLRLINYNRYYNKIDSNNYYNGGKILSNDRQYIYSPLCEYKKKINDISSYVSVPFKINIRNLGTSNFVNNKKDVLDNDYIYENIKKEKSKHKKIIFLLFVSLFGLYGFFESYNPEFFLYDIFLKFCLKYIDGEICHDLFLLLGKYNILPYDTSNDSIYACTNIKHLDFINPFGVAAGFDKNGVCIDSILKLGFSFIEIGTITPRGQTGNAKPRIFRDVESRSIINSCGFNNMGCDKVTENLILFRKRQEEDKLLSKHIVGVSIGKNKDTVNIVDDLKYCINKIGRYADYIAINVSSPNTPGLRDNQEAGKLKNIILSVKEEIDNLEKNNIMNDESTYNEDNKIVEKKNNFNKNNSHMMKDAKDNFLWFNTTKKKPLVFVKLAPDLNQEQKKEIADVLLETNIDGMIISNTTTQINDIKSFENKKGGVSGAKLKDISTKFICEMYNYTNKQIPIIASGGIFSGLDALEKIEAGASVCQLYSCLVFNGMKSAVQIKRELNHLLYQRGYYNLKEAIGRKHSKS
# E3 ubiquitin-protein ligase XIAP (Homo sapiens), sequence (P98170 whole entry, looked up, the tested form may be a part): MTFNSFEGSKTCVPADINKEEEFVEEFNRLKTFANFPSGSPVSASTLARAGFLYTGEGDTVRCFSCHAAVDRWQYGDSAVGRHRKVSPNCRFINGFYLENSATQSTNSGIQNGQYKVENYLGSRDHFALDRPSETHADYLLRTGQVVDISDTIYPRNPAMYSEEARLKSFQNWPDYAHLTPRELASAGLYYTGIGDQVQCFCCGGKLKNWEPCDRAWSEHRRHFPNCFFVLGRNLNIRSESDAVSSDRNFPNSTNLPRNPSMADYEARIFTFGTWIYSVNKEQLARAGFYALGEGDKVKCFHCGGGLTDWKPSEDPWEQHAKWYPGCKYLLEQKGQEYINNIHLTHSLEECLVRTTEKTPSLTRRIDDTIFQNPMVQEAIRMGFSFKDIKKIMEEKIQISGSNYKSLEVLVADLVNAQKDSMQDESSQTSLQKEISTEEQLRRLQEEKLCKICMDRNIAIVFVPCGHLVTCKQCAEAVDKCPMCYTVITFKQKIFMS
Compound,z-score [1],z-score [2],z-score [3],composite z-score [4],z-score [5],z-score [6],z-score [7],z-score [8],z-score [9],composite z-score [10],composite z-score [11],composite z-score [12],z-score [13],z-score [14],z-score [15],z-score [16]
C=CC[C@]1(C(=O)OC)N=C(c2ccc(OCCCO)cc2)O[C@H]1c1ccccc1N=[N+]=[N-],-0.344,-0.352 (inactive),-0.455 (inactive),0.823 (inactive),0.935 (inactive),1.6 (inactive),0.0005 (inactive),-1.12 (inactive),-0.406,0.509,1.61 (inactive),0.867,-2.21,-3.31 (inactive),-0.179 (inactive),0.059 (inactive)
CCCCC(=C=CC[C@H](O)c1ccc(OCCO)cc1)C[C@H](O)c1ccccn1,0.325,-0.265 (inactive),0.747 (inactive),-2.06 (inactive),-0.247 (inactive),0.387 (inactive),1.45 (inactive),0.949 (inactive),1.76,-0.142,0.575 (inactive),0.645,-0.593,-5.18 (inactive),0.203 (inactive),0.451 (inactive)
COCC1=C([C@H](O)CCc2ccccc2)[C@H](CO)n2c(=O)n(-c3ccccc3)c(=O)n2C1,-0.236,-3.02 (inactive),0.0444 (inactive),-0.855 (inactive),0.188 (inactive),-1.94 (inactive),1.19 (inactive),1.32 (inactive),0.113,-0.0848,0.625 (inactive),-0.0859,0.0736,-3.09 (inactive),-0.48 (inactive),1.51 (inactive)
CC(=O)c1ccc(C(O)C2C=CC3C(=O)N(C)C(=O)C3N2NC(=O)OC(C)(C)C)cc1 (centres undefined),-1.69,1.74 (inactive),-1.04 (inactive),0.625 (inactive),0.378 (inactive),0.845 (inactive),-0.9 (inactive),-0.47 (inactive),-1.05,0.155,2.44 (inactive),0.763,-0.29,-1.11 (inactive),0.976 (inactive),0.688 (inactive)
COCCCN1C(=O)[C@@]2(Cc3ccccc31)c1ccccc1C(=O)N(Cc1ccccc1OC)[C@H]2c1ccc(CO)cc1,-0.525,-0.0955 (inactive),-0.309 (inactive),-3.75 (inactive),0.292 (inactive),-0.724 (inactive),0.487 (inactive),-0.128 (inactive),-0.0935,-0.0622,-0.184 (inactive),0.0806,0.861,-2.34 (inactive),0.177 (inactive),0.217 (inactive)
CC=CC(O)C1C=CC2C(=O)N(C)C(=O)C2N1NC(=O)OC(C)(C)C (centres undefined),-1,0.906 (inactive),-0.524 (inactive),-0.0735 (inactive),-0.0625 (inactive),-0.243 (inactive),-0.447 (inactive),-0.504 (inactive),-0.939,0.0621,-0.3 (inactive),0.335,0.675,-1.46 (inactive),0.698 (inactive),-0.0345 (inactive)
O=C1O[C@H](c2ccccc2)[C@H](c2ccccc2)N2[C@H]1[C@@H](C(=O)NC[C@H](O)c1ccccc1)[C@]1(C(=O)Nc3ccc(C#CCCO)cc31)[C@H]2c1ccccc1OCCO,1.19,0.904 (inactive),-1.12 (inactive),-0.532 (inactive),0.517 (inactive),1.48 (inactive),0.439 (inactive),-0.467 (inactive),-0.591,-0.209,0.419 (inactive),0.693,-1.4,-4 (inactive),0.125 (inactive),0.46 (inactive)
COCCOC(=O)N1C(=O)[C@@]2(c3cc(C#CCC(C(=O)OC)C(=O)OC)ccc31)[C@H](c1ccc(OCCO)cc1)N1[C@H](c3ccccc3)[C@H](c3ccccc3)OC(=O)[C@H]1[C@@H]2C(=O)N1CCCCCCC1,-0.0464,1.45 (inactive),0.13 (inactive),0.551 (inactive),0.83 (inactive),2.72 (inactive),-0.599 (inactive),0.0786 (inactive),0.174,0.519,0.836 (inactive),0.523,-2.09,-15.5 (active),-0.181 (inactive),0.106 (inactive)
NCCCC[C@@H]1NC(=O)[C@H]2C[C@@H](C(=O)NCc3ccc(F)cc3)[C@@H](c3cccc(OCCO)c3)N2C1=O,-1.49,-0.956 (inactive),0.646 (inactive),0.22 (inactive),0.379 (inactive),1.57 (inactive),0.71 (inactive),0.896 (inactive),1.04,-0.271,0.752 (inactive),0.837,0.0979,5.72 (inactive),-0.281 (inactive),-0.45 (inactive)
Cc1ccc(S[C@]2(C(=O)NCCN3CCOCC3)CC(=O)N(C3CCCCC3)[C@@H]2c2ccc(CO)cc2I)cc1,1.5,-0.0113 (inactive),0.482 (inactive),0.88 (inactive),-0.447 (inactive),1.27 (inactive),0.464 (inactive),0.677 (inactive),-1.29,-0.302,0.825 (inactive),0.657,-1.92,-5.68 (inactive),0.134 (inactive),0.114 (inactive)
O=C1N(CCS(=O)(=O)c2ccccc2)c2ccccc2[C@@H]2OC(c3ccc(OCCCO)cc3)=N[C@]12CCS(=O)(=O)c1ccccc1,0.546,1.24 (inactive),-0.0861 (inactive),-0.038 (inactive),1.73 (inactive),1.8 (inactive),0.481 (inactive),-0.468 (inactive),-0.63,-0.265,3.92 (inactive),0.83,-2.18,0.806 (inactive),0.38 (inactive),0.682 (inactive)
CN(C)CCCCNC(=O)[C@H]1C[C@H]2C(=O)N[C@@H](Cc3ccccc3)C(=O)N2[C@H]1c1cccc(OCCO)c1,1.36,-0.456 (inactive),1.38 (inactive),0.65 (inactive),-0.254 (inactive),-0.372 (inactive),0.553 (inactive),0.862 (inactive),1.06,0.0512,-0.0743 (inactive),-0.0022,-0.0613,-3.06 (inactive),-0.826 (inactive),-0.851 (inactive)
COc1ccc([Si](C)(C)[C@@H]2[C@@H](CC(=O)N(CCO)Cc3ccccc3)O[C@]3(C(=O)N(Cc4ccc(N5CCC5=O)cc4)c4ccccc43)[C@H]2C)cc1,0.278,0.144 (inactive),-0.604 (inactive),-1.44 (inactive),1.2 (inactive),0.67 (inactive),0.505 (inactive),0.358 (inactive),-1.66,-0.0151,3.33 (inactive),0.443,-0.767,-1.08 (inactive),0.366 (inactive),0.971 (inactive)
COc1ccc([Si](C)(C)[C@H]2[C@H](CCn3cc([C@H](O)c4ccccc4)nn3)O[C@@]3(C(=O)N(C)c4c(Br)cc(C)cc43)[C@@H]2C)cc1,-2.69,-0.691 (inactive),-3.29 (inactive),1.19 (inactive),1.03 (inactive),1.01 (inactive),0.566 (inactive),0.132 (inactive),-5.5,0.0512,0.424 (inactive),0.586,-2.41,-2.54 (inactive),-0.66 (inactive),-0.0953 (inactive)
CC(c1ccccc1)C(O)C1C=CC2C(=O)N(c3ccccc3)C(=O)C2N1Nc1ccc(C#N)cc1 (centres undefined),0.142,-0.0091 (inactive),-1.24 (inactive),-0.0432 (inactive),0.695 (inactive),-0.977 (inactive),1.07 (inactive),1.83 (inactive),-0.008,0.332,0.235 (inactive),0.784,0.526,-1.21 (inactive),-0.325 (inactive),0.313 (inactive)
COC(=O)[C@@]1(Cc2ccccc2CN=[N+]=[N-])COC(c2ccc(OCCCO)cc2)=N1,-0.639,-5.02 (inactive),-1.75 (inactive),0.37 (inactive),1.07 (inactive),0.593 (inactive),0.544 (inactive),-0.74 (inactive),-0.39,-0.0582,1.31 (inactive),0.871,-1.3,-4.77 (inactive),-0.184 (inactive),0.0494 (inactive)
COCCOC(=O)N1C(=O)[C@@]2(c3cc(C#CCCO)ccc31)[C@H](c1ccccc1OCCO)N1[C@H](c3ccccc3)[C@H](c3ccccc3)OC(=O)[C@H]1[C@@H]2C(=O)N1CCc2cc(OC)c(OC)cc2C1,-0.321,1.39 (inactive),0.248 (inactive),0.725 (inactive),1.26 (inactive),2 (inactive),0.0965 (inactive),0.963 (inactive),1.19,0.132,0.291 (inactive),0.816,-1.75,0.0237 (inactive),-0.156 (inactive),0.0652 (inactive)
CCOC(=O)C1=CCC(c2cc3ccccc3[nH]2)N(S(=O)(=O)c2ccccc2[N+](=O)[O-])C1 (centres undefined),-0.0211,1.08 (inactive),-1.08 (inactive),-0.242 (inactive),0.546 (inactive),-0.16 (inactive),-0.591 (inactive),0.158 (inactive),-1.62,-0.014,-0.212 (inactive),0.817,-0.65,-1.5 (inactive),-0.285 (inactive),-0.518 (inactive)
C[N+](C)(C)CCCC[C@@H]1NC(=O)[C@H]2C[C@@H](C(=O)NCCCCCNC(=O)CS)[C@@H](c3ccc(O)cc3)N2C1=O,-0.532,-0.905 (inactive),0.469 (inactive),-1.3 (inactive),0.82 (inactive),-2.28 (inactive),0.902 (inactive),1.33 (inactive),-0.178,-0.216,0.949 (inactive),0.696,-0.0941,-0.677 (inactive),0.0225 (inactive),0.579 (inactive)
